From PubChem BioAssay (NCATS) come the findings set out here.

Test [1] is described as follows: qHTS of pediatric cancer cell lines to identify multiple opportunities for drug repurposing: Primary screen for control Hh wild type fibroblast cells (AID 1347106).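 Further: series mostly up to about 46 µM; a drop in luminescence marks cytotoxicity and a rise apparent proliferation; nearly all actives have a fitted effect of over 55% in size.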 The gist of the method:
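Cells (500-1,000/well) in growth media were settled 5 h at 37 degrees C, then given compounds for 48 h. Viability was read as CellTiter-Glo luminescence. Primary runs used MIPE at 11 points (0.78 nM-46 µM) and NPC at 8 points (0.59 nM-46 µM); follow-ups used 11 points.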

Test [2] in a line: qHTS of pediatric cancer cell lines to identify multiple opportunities for drug repurposing: Primary screen for Rh30 cells (AID 1347107). Further: series mostly up to about 46 µM; nearly all actives have a fitted effect of over 75% in size. The essentials: (§1)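 Cells (500-1,000/well) rested 5 h, then received compounds for 48 h; metabolically active cells were measured by CellTiter-Glo luminescence. Final concentrations spanned up to 46 µM (MIPE, 11-point) or 0.59 nM-46 µM (NPC, 8-point) in primary screens, 11-point in follow-ups.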

Test [3] can be described thus: qHTS of pediatric cancer cell lines to identify multiple opportunities for drug repurposing: Primary screen for Rh41 cells (AID 1347108). Further: nearly all actives have a fitted effect of over 70% in size. Further: potency means the concentration at half of the fitted maximal effect. The gist of the method:
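Primary screen of approved and investigational compounds on cells in growth media at 37 degrees C, 5% CO2. MIPE set at 11-point and NPC set at 8-point dilutions; viability scored by ATP-based luminescence at 48 hours.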

Test [4] in a line: qHTS of pediatric cancer cell lines to identify multiple opportunities for drug repurposing: Confirmatory screen for NB1643 cells (AID 1347109). Further: nearly all actives have a fitted effect of over 45% in size. Further: potency means the concentration at half of the fitted maximal effect. The essentials:
as §1

A short description of test [5]: qHTS of pediatric cancer cell lines to identify multiple opportunities for drug repurposing: Confirmatory screen for A673 cells (AID 1347110).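 Further: cells exposed to compound for 48 h before the viability read; nearly all actives have a fitted effect of over 65% in size.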 Further: potency means the concentration at half of the fitted maximal effect. The gist of the method: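 Viability was read as ATP luminescence (CellTiter-Glo) after 48 h of compound exposure at 37 C in A673 cells seeded at 500-1,000/well. Titrations reached 46 uM final, with 11 points in the confirmatory screen. Concentration-response curves were fitted directly.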

A short description of test [6]: qHTS of pediatric cancer cell lines to identify multiple opportunities for drug repurposing: Confirmatory screen for SK-N-MC cells (AID 1347111).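 Further: cells exposed to compound for 48 h before the readout; nearly all actives have a fitted effect of over 70% in size.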 Further: potency means the concentration at half of the fitted maximal effect. The gist of the method: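 Seed 500-1,000 cells/well; rest 5 h at 37 degrees C. Pin-transfer compounds, 11-point titration. Incubate 48 h. Add CellTiter-Glo, 15 min RT, read luminescence.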
A short description of test [7]: qHTS of pediatric cancer cell lines to identify multiple opportunities for drug repurposing: Confirmatory screen for NB-EBc1 cells (AID 1347115).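 Further: cells exposed to compound for 48 h before the viability read; nearly all actives have a fitted effect of over 45% in size.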 The essentials: as §1
Test [8] can be described thus: qHTS of pediatric cancer cell lines to identify multiple opportunities for drug repurposing: Confirmatory screen for TC32 cells (AID 1347118).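 Further: cells exposed to compound for 48 h before the read; nearly all actives have a fitted effect of over 65% in size.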 Further: potency means the concentration at half of the fitted maximal effect. The gist of the method: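 Measured quantity: luminescence from CellTiter-Glo, reflecting metabolically active TC32 cells following 48 h of compound. Curves came straight from multi-point titrations, with 8 or 11 points in primary and 11 in confirmatory screening.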

The nature of test [9]: qHTS of pediatric cancer cell lines to identify multiple opportunities for drug repurposing: Confirmatory screen for control Hh wild type fibroblast cells (AID 1347121). Further: nearly all actives have a fitted effect of over 70% in size. The gist of the method:
as §1

Test [10] in a line: qHTS of pediatric cancer cell lines to identify multiple opportunities for drug repurposing: Confirmatory screen for U-2 OS cells (AID 1347122). Further: nearly all actives have a fitted effect of over 65% in size. The essentials:
as §1

Test [11] in a line: qHTS of pediatric cancer cell lines to identify multiple opportunities for drug repurposing: Confirmatory screen for Rh41 cells (AID 1347123). Further: nearly all actives have a fitted effect of over 60% in size. The gist of the method:
as §1

A short description of test [12]: qHTS of pediatric cancer cell lines to identify multiple opportunities for drug repurposing: Confirmatory screen for RD cells (AID 1347124).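 Further: cells exposed to compound for 48 h before viability readout; nearly all actives have a fitted effect of over 65% in size.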 The essentials:
as §1

Test [13] in a line: qHTS of pediatric cancer cell lines to identify multiple opportunities for drug repurposing: Confirmatory screen for Rh18 cells (AID 1347125). Further: nearly all actives have a fitted effect of over 55% in size. The gist of the method:
as §1

Test [14] can be described thus: qHTS of pediatric cancer cell lines to identify multiple opportunities for drug repurposing: Confirmatory screen for Rh30 cells (AID 1347126). Further: nearly all actives have a fitted effect of over 55% in size. Further: potency means the concentration at half of the fitted maximal effect. The essentials: as §1
Test [15] in a line: qHTS of pediatric cancer cell lines to identify multiple opportunities for drug repurposing: Confirmatory screen for Saos-2 cells (AID 1347127). Further: nearly all actives have a fitted effect of over 60% in size. The gist of the method: as §1
Test [16] is described as follows: qHTS of pediatric cancer cell lines to identify multiple opportunities for drug repurposing: Confirmatory screen for OHS-50 cells (AID 1347128).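 Further: compound exposure lasted 48 h at 37 degrees C; nearly all actives have a fitted effect of over 55% in size.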 The gist of the method: as §1
Test [17] is described as follows: qHTS of pediatric cancer cell lines to identify multiple opportunities for drug repurposing: Confirmatory screen for BT-12 cells (AID 1347112). Further: nearly all actives have a fitted effect of over 55% in size. The gist of the method: as §1
Test [18] can be described thus: qHTS of pediatric cancer cell lines to identify multiple opportunities for drug repurposing: Confirmatory screen for BT-37 cells (AID 1347117). Further: nearly all actives have a fitted effect of over 55% in size. The essentials: as §1
Test [19] is described as follows: qHTS of pediatric cancer cell lines to identify multiple opportunities for drug repurposing: Confirmatory screen for MG 63 (6-TG R) cells (AID 1347119). Further: nearly all actives have a fitted effect of over 55% in size. The essentials: as §1
Test [20] in a line: qHTS of pediatric cancer cell lines to identify multiple opportunities for drug repurposing: Confirmatory screen for DAOY cells (AID 1347114). Further: nearly all actives have a fitted effect of over 65% in size. The gist of the method: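 Viability measured as metabolically active cells via CellTiter-Glo luminescence following 48 hours of compound exposure, 11-point dilutions in confirmatory testing. 500-1,000 cells/well plated 5 hours before dosing; controls were DMSO and 2.3 µM bortezomib.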

Results filed as inconclusive are left out. Active and inactive are the calls of the source. The call rests on the fitted dose curve; in most records, active means well fitted curve in the direction sought with a large enough effect; inconclusive means small, poorly fitted or top-dose-only effect, or another doubt; inactive means no such curve, though single readings can be large; an effect the other way counts as inactive or inconclusive. Non-standard residues stand in square brackets, D forms with d. Residues, ends and D or L forms follow the SMILES beside them. *: point of attachment. Sta = CC(C)C[C@H](N)[C@@H](O)CC(=O)O; Isovaleryl = CC(C)CC(=O)*

`CCCc1cc(=O)[nH]c(=S)[nH]1`: the Potency entry in test [1], in [2] and in test [3] was “inactive” each time.
As to `CCC[C@@H]1C[C@@H](C(=O)N[C@@H]([C@H]2O[C@H](SC)[C@H](O)[C@@H](O)[C@H]2O)[C@@H](C)O)N(C)C1`, the Potency result in test [1], in [2] and in [3] was “inactive” in each case.
Take `Nc1ccc(S(N)(=O)=O)cc1`: the Potency entry in test [1], in test [2] and in [3] was “inactive” in each case.
Regarding `O=c1oc2cc(O)ccc2s1`, the Potency result in test [1], in [2] and in test [3] was “inactive” throughout.
As to `NS(=O)(=O)c1cc(C(=O)O)c(NCc2ccco2)cc1Cl`, the Potency entry in [1], in test [2] and in test [3] was “inactive” in each case.
In the case of `NNc1nncc2ccccc12`, the Potency result in test [1], in test [2] and in test [3] was “inactive” in each case.
Consider `COc1cc2c(cc1OC)C1CC(=O)C(CC(C)C)CN1CC2` (configuration not stated), for which the Potency entry in test [1], in test [2] and in [3] was “inactive” each time.
Turning to `COC(=O)C1=C(C)NC(C)=C(C(=O)OC(C)C)C1c1cccc2nonc12` (configuration not stated), the Potency result in [1], in test [2] and in test [3] was “inactive” each time.
Consider `COc1ccc(C2(C#N)CCC(C(=O)O)CC2)cc1OC1CCCC1` (configuration not stated), for which the Potency entry in test [1], in test [2] and in test [3] was “inactive” in each case.
As for `O=C(NC(Cc1cc(=O)[nH]c2ccccc12)C(=O)O)c1ccc(Cl)cc1` (configuration not stated), the Potency entry in [1], in [2] and in [3] was “inactive” each time.
In the case of `CCOC(=O)C1=C[C@@H](OC(CC)CC)[C@H](NC(C)=O)[C@@H](N)C1`, the Potency result in test [1], in test [2] and in [3] was “inactive” each time.
For `O=C1CCc2ccc(OCCCCN3CCN(c4cccc(Cl)c4Cl)CC3)cc2N1`, the Potency entry in test [1], in test [2] and in test [3] was “inactive” each time.
As to `Cc1ccc(C(=O)c2cc(O)c(O)c([N+](=O)[O-])c2)cc1`, the Potency entry in test [1], in test [2] and in test [3] was “inactive” in each case.
`CCCCCCCCCCCCCCCCCCCCCCO`: the Potency entry in [1], in test [2] and in test [3] was “inactive” throughout.
`CCC1=C(C)CN(C(=O)NCCc2ccc(S(=O)(=O)NC(=O)NC3CCC(C)CC3)cc2)C1=O` (configuration not stated): the Potency entry in test [1], in test [2] and in test [3] was “inactive” in each case.
Consider `Nc1cc(C(Cl)=C(Cl)Cl)c(S(N)(=O)=O)cc1S(N)(=O)=O`, for which the Potency entry in test [1], in test [2] and in test [3] was “inactive” throughout.
For `Cc1c(OCC(F)(F)F)ccnc1CS(=O)c1nc2ccccc2[nH]1` (configuration not stated), the Potency result in test [1], in test [2] and in test [3] was “inactive” throughout.
Consider `C=CCc1cc(OC)c(O)c(C(=O)NCCO)c1`, for which the Potency result in [1], in test [2] and in test [3] was “inactive” in each case.
As for `O=C(O)c1cc(=O)c2c(OCC(O)COc3cccc4oc(C(=O)O)cc(=O)c34)cccc2o1`, the Potency entry in [1], in [2] and in test [3] was “inactive” throughout.
For `COC(=O)N[C@H](C(=O)N[C@@H](Cc1ccccc1)[C@@H](O)CN(Cc1ccc(-c2ccccn2)cc1)NC(=O)[C@@H](NC(=O)OC)C(C)(C)C)C(C)(C)C`, the Potency entry in test [1], in test [2] and in [3] was “inactive” in each case.
For the compound `Cn1c(NCCN(CCO)CCCc2ccc([N+](=O)[O-])cc2)cc(=O)n(C)c1=O`, the Potency entry in test [1], in [2] and in test [3] was “inactive” throughout.
Consider `C[C@H](Cn1cnc2c(N)ncnc21)OCP(=O)(O)O`, for which the Potency result in test [1], in [2] and in [3] was “inactive” throughout.
On to `Cc1cc(=O)c2c(O)c3c(O)cc(=O)c4c3c3c(cc(O)c1c23)C(C)(C)C=4O`, for which the Potency entry in test [1] is “inactive”. The Potency in test [3] was 18.7 µM (active).
With `Nc1nc(OCc2ccccc2)c2[nH]cnc2n1`, the Potency result in [1], in test [2], in [4], in test [5], in test [6] and in test [7] was “inactive” in each case. The Potency entry in [8], in [9], in test [10], in [11], in test [12] and in test [13] was “inactive” throughout. In addition, the Potency entry in test [14], in test [15] and in test [16] was “inactive” throughout.
Regarding `CC(S)C(=O)NCC(=O)O` (configuration not stated), the Potency result in [1], in test [2], in test [3], in [4], in [17] and in test [7] was “inactive” each time. The Potency result in test [18], in test [8], in [19], in test [9], in [13] and in test [15] was “inactive” each time. For the same compound, the Potency result in [16] is “inactive”. Moreover, the Potency in test [14] is 10.4 µM (active).
For `Cc1ccc(S(=O)(=O)NC(=O)NN2CC3CCCC3C2)cc1` (configuration not stated), the Potency entry in test [1] and in test [3] was “inactive” each time.
`O=C(CS(=O)Cc1ccco1)NCC=CCOc1cc(CN2CCCCC2)ccn1` (configuration not stated): the Potency result in [1] and in test [3] was “inactive” throughout.
On to `CC(C)CC(=O)N[C@H](C(=O)N[C@H](C(=O)N[C@@H](CC(C)C)[C@@H](O)CC(=O)N[C@@H](C)C(=O)N[C@@H](CC(C)C)[C@@H](O)CC(=O)O)C(C)C)C(C)C` (Isovaleryl-VV[Sta]A[Sta]-OH), for which the Potency result in test [1], in [2], in test [3], in [20] and in test [7] was “inactive” in each case. The Potency in test [4] was 16.5 µM (active); in [5], 1.47 µM (active); in test [6], 5.22 µM (active); in [8] it was 5.85 µM (active).
On to `Nc1ncn([C@H]2C[C@H](O)[C@@H](CO)O2)c(=O)n1`, for which the Potency entry in [1], in test [2], in test [3], in test [4], in test [5] and in test [17] was “inactive” throughout. The Potency result in test [20], in [7], in test [19], in [9], in [10] and in test [11] was “inactive” throughout. Moreover, the Potency result in test [12], in [13], in [14], in [15] and in test [16] was “inactive” throughout.
